# High-throughput results from PubChem.
# This is one part of a sample in which hits are shown more often than they occur.
# PKM2 inhibitor – inhibitors of human pyruvate kinase M2 | 0.058% of 260,000 active | P14618 | purified PKM2, ATP generation, Kinase-Glo luminescence | Potency, µM (doses to about 57.5 µM), hits mostly inhibitors | AID 1634; further: nearly all actives have a fitted effect of over 60% in size
# Target sequence (P14618 whole entry, looked up): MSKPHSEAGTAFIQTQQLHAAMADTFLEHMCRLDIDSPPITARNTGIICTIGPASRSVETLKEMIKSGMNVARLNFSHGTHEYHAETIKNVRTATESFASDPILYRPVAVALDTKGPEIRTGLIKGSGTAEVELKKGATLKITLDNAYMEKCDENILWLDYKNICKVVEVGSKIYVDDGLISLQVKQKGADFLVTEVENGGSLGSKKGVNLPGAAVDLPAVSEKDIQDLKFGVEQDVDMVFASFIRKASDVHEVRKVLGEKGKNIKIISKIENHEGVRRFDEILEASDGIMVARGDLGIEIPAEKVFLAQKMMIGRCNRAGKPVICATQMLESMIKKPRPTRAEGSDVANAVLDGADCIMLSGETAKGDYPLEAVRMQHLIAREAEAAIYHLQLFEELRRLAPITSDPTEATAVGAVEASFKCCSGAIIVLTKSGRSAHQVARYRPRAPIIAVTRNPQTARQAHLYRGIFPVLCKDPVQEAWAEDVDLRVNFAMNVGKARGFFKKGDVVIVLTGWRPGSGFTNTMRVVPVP
#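 Coupled luciferase luminescence (Kinase-Glo) detects ATP generated from 0.1 mM ADP and 0.5 mM PEP in imidazole buffer pH 7.2 with KCl, MgCl2; 1 h at room temperature. Enzyme at intermediate activity; normalized to uninhibited and no-enzyme controls.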
# PKM2 inh dose – confirmation of human pyruvate kinase M2 inhibitors, concentration-response | 50% of 55 active | purified hPK-M2, Kinase-Glo ATP luminescence, 1 h | Potency, µM (titrated, usually from 57.5 µM), actives largely listed as inhibitors | shares compounds with PKM2 inhibitor
# FLuc counter – blocks firefly luciferase, flagging PKM2 inhibitor artifacts | shares compounds with PKM2 inhibitor | Kinase-Glo firefly luciferase, luminescence, 8 min | Potency, µM (top dose mostly 57.5 µM), actives largely listed as inhibitors | 30% of 55 active | AID 2265
# PKM2 LDH couple – PKM2 (human) inhibition, NADH coupled readout | shares compounds with PKM2 inhibitor | 55 tested, under 10 active | Potency, µM (doses to about 57.5 µM), hits mostly inhibitors | purified hPK-M2, LDH-coupled NADH fluorescence kinetic
# Hits are given with their value; i = inactive; ? = inconclusive; nt = not tested or not shown. The call rests on the fitted dose curve; in most records, active means well fitted curve in the direction sought with a large enough effect; inconclusive means small, poorly fitted or top-dose-only effect, or another doubt; inactive means no such curve, though single readings can be large; an effect the other way counts as inactive or inconclusive.
SMILES,PKM2 inhibitor,others
Cc1cccc(/C(N)=N/OC(=O)c2cccs2)c1,13µM,
Cc1cc(NC(=O)C2CCCCC2)ncc1NC(=O)c1ccccn1,i,
O=C(/C=C\c1ccco1)c1ccc(NC(=O)c2ccco2)cc1,i,
COCCn1c(-c2ccccc2)cnc1SCC(=O)Nc1cccc2ccccc12,i,
CCc1cccc(C)c1N=Cc1c(O)c2ccccc2oc1=O,i,
CC(=O)Nc1ccc(C(=O)OCc2ccccc2Br)cc1,i,
CCc1ccccc1Nc1nn2c(=O)c3ccc(C(=O)NCc4ccccn4)cc3nc2s1,i,
Cc1noc(C)c1S(=O)(=O)N1CCC(C(=O)Nc2ccccn2)CC1,i,
CNCc1nc2ccccc2[nH]1,i,
CC(=O)Nc1sc(N/N=C\c2ccccc2F)nc1-c1cccs1,i,
Nc1nc2c(c(=O)[nH]1)C(c1cccc3ccccc13)C1=C(N2)c2ccccc2C1=O (stereo not given),i,
Cc1ccnc(NC(=O)c2ccc3c(c2)OCO3)c1,12.6µM,PKM2 inh dose=16.3µM;FLuc counter=13µM;PKM2 LDH couple=i
COc1cccc(C(=O)O/N=C(\N)c2ccccn2)c1,8.9µM,
Cc1cc(C)c(NC(=O)NC(=O)c2cccc(F)c2)c(C)n1,i,
NC(=O)c1oc2ccccc2c1NC(=O)CCc1ccccc1,i,
COc1ccccc1N1C(=O)C=C(Sc2nc(C)cc(C)n2)C1=O,i,
CCC(=O)Oc1ccc(C(=O)Nc2ccc3c(c2)OCO3)cc1,14µM,
CCN(CC)c1ccc2cc(S(=O)(=O)c3ccc(C)cc3)c(=O)oc2c1,i,
CC1=NN(c2nc3ccccc3[nH]2)C(=O)/C1=C/N(C)C,6.31µM,PKM2 inh dose=2.31µM;FLuc counter=6.51µM;PKM2 LDH couple=i
CCS(=O)(=O)N1Cc2ccccc2CC1C(=O)Nc1nnc(SCc2ccc(F)cc2)s1 (stereo not given),i,
O=c1[nH]c2ccccc2nc1Cc1ccc([N+](=O)[O-])cc1,i,
O=C(COC(=O)C1CCN(S(=O)(=O)c2ccc3c(c2)OCCO3)CC1)Nc1cc(C(F)(F)F)ccc1Cl,i,
CCOC(=O)C(Nc1ccc2ccccc2c1)C(=O)OCC,i,
CC(=C\C(=O)O)/C(=C/c1ccc(C)o1)C(=O)O,i,
COc1cc(/C=C2\SC(=O)N(CCNC(=O)c3sc4cc(F)ccc4c3Cl)C2=O)cc(OC)c1OC,i,
SMILES,PKM2 inhibitor,others
Cn1c(=O)n(C)c2cc(NC(=O)c3ccccc3[N+](=O)[O-])c(Br)cc21,i,
O=C1C=CC(=O)N1c1cccc(-c2ccccc2)c1,i,
O=C(NCc1cccc(C(F)(F)F)c1)N1CCN(S(=O)(=O)c2ccccc2F)CC1,i,
COc1ccc(C(=O)Nc2ncc3c(n2)CC(c2ccco2)CC3=O)cc1 (stereo not given),i,
Cc1ccn2c(NCc3ccco3)c(-c3ccccc3)nc2c1,nt,PKM2 inh dose=i;FLuc counter=i;PKM2 LDH couple=?
Cc1ccc(-c2nc3cccc(C)n3c2Nc2ccc(F)cc2)o1,nt,PKM2 inh dose=i;FLuc counter=i;PKM2 LDH couple=9.19µM
O=C(COc1ccc(Cl)cc1Cl)NCC(=O)N/N=C/c1c[nH]c2ccccc12,i,
Cc1nn(CC(=O)N/N=C/c2ccc3c(c2)OCO3)c(C)c1Br,i,
N#Cc1c2c(c(Nc3ccc(O)cc3)n3c1nc1ccccc13)CCC2,i,
CCCn1c(NC(=O)c2ccco2)nc2ccccc21,i,
CC(C)(C)C(=O)/C(=C\c1ccc([N+](=O)[O-])cc1)n1cncn1,i,
Cc1ccccc1OCC(=O)Nc1ccc2c(c1)n(C)c(=O)n2C,i,
CCc1nnc(NC(=O)CSc2nnc(-c3ccc(NS(=O)(=O)c4ccccc4)cc3)o2)s1,i,
COc1ccc(C(=O)Nc2cccc(OC)c2)cc1,?,PKM2 inh dose=?;FLuc counter=?;PKM2 LDH couple=i
COc1ccc(C/C(N)=N/OC(=O)c2cccc([N+](=O)[O-])c2)cc1,i,
O=C(COc1ccccc1C(=O)N/N=C\c1ccc(O)c(O)c1)N/N=C/c1ccc(O)c(O)c1,i,
COC(=O)Nc1c(-c2ccccc2)nc2ccccn12,i,
Cc1cccc(NS(=O)(=O)c2ccc3c(c2)oc(=O)n3C)c1C,i,
COc1ccc2ccccc2c1C(=O)/C=C\c1ccoc1,i,
O=C(Nc1ccc2oc(-c3ccccc3F)nc2c1)c1ccc2c(c1)OCCO2,i,
Cc1ccccc1Nc1c(-c2ccc(Cl)s2)nc2ccccn12,nt,PKM2 inh dose=i;FLuc counter=i;PKM2 LDH couple=?
Cn1c(-c2ccc([N+](=O)[O-])cc2)nc2ccccc21,i,
CC1C/C(=C/c2ccccn2)C(=O)/C(=C/c2ccccn2)C1 (stereo not given),i,
Cc1nc(N/N=C/c2ccccn2)sc1C,7.94µM,PKM2 inh dose=9.19µM;FLuc counter=5.17µM;PKM2 LDH couple=i
CCOc1ccc(NS(=O)(=O)c2ccc(NC(=O)c3cccnc3)c(OC)c2)cc1,i,
SMILES,PKM2 inhibitor,others
Cc1[nH]c2ccccc2c1NC(=O)CN1CCN(C(=O)c2ccco2)CC1,i,
Cc1occc1C(=O)N/N=C/c1ccc2c(c1)OCO2,5.62µM,PKM2 inh dose=13µM;FLuc counter=2.59µM;PKM2 LDH couple=i
O=C(O)C[C@@H]1C(=O)O[C@@H]2C(COC(=O)c3cc(O)c(O)c(O)c3)O[C@@H](OC(=O)c3cc(O)c(O)c(O)c3)[C@@H](OC(=O)c3cc(O)c(O)c4c3[C@H]1[C@H](O)C(=O)O4)[C@H]2OC(=O)c1cc(O)c(O)c(O)c1 (stereo not given in full),i,
CCOc1ccc(NC(=O)Nc2ccccc2C(N)=O)cc1,3.98µM,PKM2 inh dose=9.19µM;FLuc counter=6.51µM;PKM2 LDH couple=i
COc1cc(F)ccc1S(=O)(=O)n1c(C)nc2ccccc21,i,
COc1ccc(CNC(=O)C2CCN(S(=O)(=O)c3ccc(Br)s3)CC2)cc1,i,
O=C(NCc1ccco1)c1cc2ccc(O)cc2oc1=O,11µM,
CCCCOP(=O)(OCCCC)C1(NS(=O)(=O)c2ccccc2)C=CC(=O)c2ccccc21 (stereo not given),i,
CN(Cc1ccccc1)S(=O)(=O)c1ccc(Cl)c(C(=O)NCCc2ccccn2)c1,i,
COc1cc(/C=N/NC(=O)c2cccs2)ccc1O,i,
COc1cccc(S(=O)(=O)N2CCN(C(=O)c3ccco3)CC2)c1,i,
O=C(COc1ccc(Cl)cc1Cl)NC(=S)Nc1ccc(CN2CCOCC2)cc1,i,
Cc1c(Br)cc(C(=O)NCc2ccco2)c(C)c1C,i,
Cn1c(N=Nc2ccccc2)nc2ccccc21,5.62µM,PKM2 inh dose=13µM;FLuc counter=5.17µM;PKM2 LDH couple=i
O=C(Nc1cccc(O)c1)c1cccc(S(=O)(=O)Nc2cccc(O)c2)c1,i,
CN1C(=O)Cc2cc(S(=O)(=O)NCc3c(F)cccc3Cl)ccc21,i,
CCc1nc(SCC(=O)Nc2ccc(OC)cc2[N+](=O)[O-])n[nH]1,i,
COc1cccc(CNC(=O)C2CCN(S(=O)(=O)c3ccc4c(c3)OCCO4)CC2)c1,i,
COc1cc(NC(=O)CSc2nnc3c(n2)[nH]c2ccc(S(=O)(=O)NC(C)C)cc23)cc(OC)c1OC,i,
CS(=O)(=O)Nc1cccc(C2=NN(S(=O)(=O)c3ccccc3)C(c3ccco3)C2)c1 (stereo not given),i,
O=C1C=CC(=O)N1CCCCCCN1C(=O)C=CC1=O,10µM,PKM2 inh dose=6.51µM;FLuc counter=i;PKM2 LDH couple=i
Cc1ccnc(NS(=O)(=O)c2ccc3c(c2)CCO3)c1,i,
COc1ccc(C2CC(c3ccccc3OC(C)=O)=NN2C(C)=O)cc1 (stereo not given),i,
Cc1ccc(C(=O)CCC(=O)N2CCN(C(=O)c3ccco3)CC2)cc1,i,
O=C(NC(=O)c1ccccc1)Nc1ccccn1,5.01µM,PKM2 inh dose=11.6µM;FLuc counter=5.17µM;PKM2 LDH couple=i
c1ccc(-c2nc(-c3ccco3)cs2)nc1,i,
COc1cccc(NC(=O)CSc2nnc(C)s2)c1,i,
COc1cccc(CNC(=O)CCC2CCCN(C(=O)c3cc(C4CC4)[nH]n3)C2)c1 (stereo not given),i,
